Source: PubChem BioAssay (National Center for Advancing Translational Sciences (NCATS))
Sampled rows, rich in hits. Any-hit rate of the full collection: about 7.5%.
FLuc counter – firefly luciferase modulation, counter-screen for miR-21 project; P08659; purified FLuc, Km substrates, luminescence inhibition; Potency, µM (highest dose often 57.5 µM), for the others: at the highest dose activity change, negative = inhibition, hits mostly inhibitors; 360,000 tested, 6.9% active;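 further: plate controls were vehicle for no effect and reference inhibitor for full effect; nearly all actives have a fitted effect of over 55% in size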
Target sequence (P08659 whole entry, looked up): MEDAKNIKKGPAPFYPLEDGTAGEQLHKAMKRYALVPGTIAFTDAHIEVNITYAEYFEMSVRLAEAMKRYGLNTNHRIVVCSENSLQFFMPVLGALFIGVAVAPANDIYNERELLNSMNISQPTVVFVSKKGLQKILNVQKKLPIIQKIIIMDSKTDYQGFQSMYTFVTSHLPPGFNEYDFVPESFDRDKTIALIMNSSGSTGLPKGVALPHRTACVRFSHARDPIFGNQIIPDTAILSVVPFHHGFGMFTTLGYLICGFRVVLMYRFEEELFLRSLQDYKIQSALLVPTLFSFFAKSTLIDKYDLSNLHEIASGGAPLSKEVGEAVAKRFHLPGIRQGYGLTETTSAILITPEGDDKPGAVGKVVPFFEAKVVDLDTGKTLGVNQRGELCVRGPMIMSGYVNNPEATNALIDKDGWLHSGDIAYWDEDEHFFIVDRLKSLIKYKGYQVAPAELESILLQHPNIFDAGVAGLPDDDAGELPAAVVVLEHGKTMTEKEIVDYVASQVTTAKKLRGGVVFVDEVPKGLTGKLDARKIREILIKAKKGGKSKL
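Biochemical qHTS of compounds, final roughly 60 µM downward over six points, against 10 nM purified firefly luciferase using Km concentrations of substrates (10 uM D-luciferin, 10 uM ATP) in Tris acetate pH 7.5 buffer; luminescence output.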
Rab9 promoter act – activators of Rab9 promoter | Huh7 Rab9 promoter-luciferase reporter, luminescence, 24 h | Potency, µM (doses to about 9.22 µM), for the others: at the top dose activation, negative = inhibition, usual class: activators | 320,000 tested, 2.8% active | AID 485297; further: % of control where 0% means no effect; nearly all actives have a fitted effect of over 60% in size
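Huh7 cells stably carrying a Rab9 promoter-luciferase reporter, 1500 cells per well in OP-MEM I with 10% FBS, treated with compound 24 hours at 37C. Luciferase activity read by luminescence after 10 minutes with Amplite reagent.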
NPC1 promoter act – NPC1 promoter activation; 320,000 tested, 2.4% active; Potency, µM (top dose mostly 9.22 µM), inactives show at the top dose activation, most hits filed as activators; Huh7 NPC1 promoter luciferase reporter, 24 h; AID 485313; further: % of control where 0% means no effect; nearly all actives have a fitted effect of over 60% in size
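Luminescence read-out of NPC1 promoter-driven luciferase in stably transfected Huh7 cells; compounds delivered in DMSO and left 24 h at 37C, 5% CO2, qHTS titration format.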
ELG1 genotoxic – induces genotoxicity in HEK293T cells with luciferase-tagged ELG1. HEK293T ELG1-luciferase reporter, luminescence, 16 h. Potency, µM (series often up to 46 µM), inactives show top-dose activity change, positive = activation, hits mostly activators. 330,000 tested, 1.3% active; further: % of control where 0% means no effect; nearly all actives have a fitted effect of over 60% in size
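After overnight (16 hr) compound treatment at 37 °C, ELG1-luciferase HEK293T cells were lysed with ONE-Glo; luminescence quantified 30 min later at room temperature.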
KinaseGlo FLuc – blocks Kinase-Glo luciferase, a counter-screen artifact; Q27757; Kinase-Glo luciferase, ATP luminescence, 8 min; Potency, µM (highest dose often 38.3 µM), inactives show at the top dose activity change, negative = inhibition, hits mostly inhibitors; 200,000 tested, 0.28% active; AID 1379; further: on the % scale 0 is the no-effect control and ±100 the full control effect; nearly all actives have a fitted effect of over 60% in size
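Substrate mix (final 50 mM imidazole pH 7.2, 50 mM KCl, 7 mM MgCl2, 10 uM ATP, 0.01% Tween 20, 0.05% BSA) plus pin-tool compound, then Kinase-Glo detection mix; 8 min ambient, luminescence read.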
SMN2 splice enh – enhancers of SMN2 splice variant expression. AID 1458. HEK293 SMN2-luciferase splicing reporter, luminescence, 30-36 h. 210,000 tested, 2.8% active. Potency, µM (doses to about 46.1 µM), for the others: at the highest dose activity change, positive = activation, most hits filed as activators; further: % of control where 0% means no effect; nearly all actives have a fitted effect of over 55% in size
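HEK293 cells carry an SMN2 […]–luciferase reporter in which exon 7 inclusion puts luciferase in frame. Cells were plated 10-12 h before compound addition, then incubated 30-36 h at 37C. ONE-Glo luminescence was read; sodium butyrate at 4.5 mM final served as control.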
Active calls of the source: *; ? = inconclusive; / = no result shown; [ ] = another dose, or the depositor's remark. The call rests on the fitted dose curve; in most records, active means well fitted curve in the direction sought with a large enough effect; inconclusive means small, poorly fitted or top-dose-only effect, or another doubt; inactive means no such curve, though single readings can be large; an effect the other way counts as inactive or inconclusive. Potency means the concentration at half of the fitted maximal effect.

SMILES	FLuc counter	Rab9 promoter act	NPC1 promoter act	ELG1 genotoxic	KinaseGlo FLuc	SMN2 splice enh
CC(CC12CC3CC(CC(C3)C1)C2)NCc1ccccc1O (stereo not drawn)	4%	-4%	0%	-8%	/	/
CCC(=O)Nc1ccccc1-c1nc2ccccc2n(CC(=O)c2ccc(C)c(C)c2)c1=O	-5%	/	/	/	/	/
COc1ccc2c(c1)C(c1ccc(C)cc1)CC(=O)O2 (stereo not drawn)	/	/	/	/	-2%[39.9 µM]	/
COc1cccc(-c2nc3c(c(SCC(=O)Nc4cccc(C)c4C)n2)Cc2c(CO)cnc(C)c2O3)c1	-8%	/	/	/	/	/
CN(C)c1ccc(-c2nc3ccccn3c2Nc2ccc3c(c2)OCCO3)cc1	2.4µM*	/	/	/	/	?
CN(C)S(=O)(=O)c1ccc(C(=O)Nc2ccc3ncccc3c2)cc1	15µM*	22%	22%	?	/	/
CC(C)c1c(C(=O)N/N=C/c2cccs2)nnn1-c1nonc1N	17µM*	3%	8%	0%	/	/
COc1cccc(N2CCN(C(=O)c3ccc(C)c(NC(=O)c4nsc5ccccc45)c3)CC2)c1	-2%	/	/	/	/	/
CCOC(=O)c1c(C)[nH]c(C(=O)COC(=O)c2oc3ccccc3c2C)c1C	2%	-2%	4%	3%	-3%	-10%
COc1ccc(C(=O)Nc2ccc(CN3CCOCC3)cc2)cc1Br	15µM*	-1%	3%	2%	/	/
COc1ccc(-c2cc(CCCC(=O)NCCc3ccccc3)no2)cc1	7.6µM*	?	?	6%	/	/
CC1CCN(C(=O)CN2CC(C)Sc3ccccc32)CC1 (stereo not drawn)	1%	/	/	/	/	/
COc1ccc(-c2ccc(SCC(=O)NC3CCCCC3)nn2)cc1OC	5.4µM*	?	27%	9%	/	/
Cc1ccc(NC(=O)COc2ccc3c(c2)OCO3)c(Cl)c1	1.5µM*	?	2.8µM*	?	/	/
O=C(O)c1c(Cl)nc2ccccn12	2%	8%	-5%	0%	2%	1%
CC(Sc1nc(=O)cc(N)n1CCc1ccccc1)C(=O)Nc1ccccc1C#N (stereo not drawn)	2%	/	/	/	/	15%
O=C(CSc1nc2c([nH]c3ccccc32)c(=O)n1-c1cccc(Cl)c1)N1CCc2ccccc21	-1%	/	/	/	/	/
O=C(N/N=C/c1ccc[nH]1)c1ccc([N+](=O)[O-])cc1	15µM*	-8%	-2%	2%	-2%	-10%[1.84 µM]
Nc1c(-c2cccc(Cl)c2)cnn1-c1ccccc1	17µM*	?	?	18%	/	/
Cc1cc(C)n(-c2ccc(Cl)c(C(=O)O)c2)n1	19µM*	-7%	-2%	10%	-3%	/
O=C(NCC1CCCO1)c1sc(=S)n2c1[nH]c(=O)c1ccc(C(=O)N3CCCCC3)cc12 (stereo not drawn)	21µM*	1%	-5%	-2%	-1%	9%
CC(C)(C)c1csc(NC(=O)C2COc3ccccc3O2)n1 (stereo not drawn)	15µM*	?	?	?	/	/
NCCN1C(=O)c2ccccc2[C@@]1(O)c1ccc(Cl)cc1	/	/	/	/	3%[7.66 µM]	-9%[9.22 µM]
Cc1nc(NC(=O)c2ccccc2)sc1C	?	1.8µM*	1.8µM*	?	/	/
O=S(=O)(Nc1nc2c(s1)CCCC2)c1ccc2ccccc2c1	1%	-2%	0%	-2%	24%	-41%
SMILES	FLuc counter	Rab9 promoter act	NPC1 promoter act	ELG1 genotoxic	KinaseGlo FLuc	SMN2 splice enh
CCOc1ccc(N2CC(NC(=O)c3ccc4c(c3)OCO4)CC2=O)cc1 (stereo not drawn)	2%	/	/	/	/	/
CCC(=O)Nc1ccc2nc(SCc3ccccc3)sc2c1	15µM*	/	/	/	/	/
O=C(NCC1CCCO1)c1cc(-c2ccccc2)on1 (stereo not drawn)	15µM*	2.5µM*	2.5µM*	10µM*	-1%	35µM*
Cc1ccccc1C(=O)NCC(c1cccnc1)N1CCc2ccccc21 (stereo not drawn)	0%	/	/	/	/	/
Clc1ccccc1Cn1nc(-c2ccccc2)nc1-c1ccccc1	-19%	-2%	1%	1%	-2%	-7%[1.84 µM]
Cc1cccc(C(=O)Nc2ccc(N3CC=C(c4ccccc4C)CC3)c(C(=O)O)c2)c1	-13%	/	/	/	/	/
CC1COC2=C1C(=O)C(=O)c1c2ccc2c1CCCC2(C)C (stereo not drawn)	/	/	/	/	-2%[39.9 µM]	-1%
CCn1c(-c2cc(-c3ccc(OC(C)C)cc3)nc3ccccc23)n[nH]c1=S	0.6µM*	?	?	2%	-3%	23%
COc1ccc(NC(=O)c2cnn(-c3ccccc3)c2C)cc1	3.8µM*	0.4µM*	2.5µM*	?	/	/
CCc1ccc(NCc2cc3cc(OC)c(OC)cc3n(CC(=O)Nc3cc(C)ccc3C)c2=O)cc1	3%	/	/	/	/	/
CCN=c1scc(-c2ccco2)n1/N=C/c1ccc(OC)c(O)c1	5.4µM*	/	/	/	-1%	?
CC(C)(C)OC(=O)N/N=C/c1cccc([N+](=O)[O-])c1	6µM*	3.2µM*	2.5µM*	?	-2%	11µM*
O=C(CSc1nc(=O)n2ccccc2n1)NCc1ccccc1Cl	2%	-7%	-3%	2%	/	/
Cc1ccc(-c2nnc(-c3cccc(Br)c3)o2)cc1	4.8µM*	?	?	8.2µM*	-3%	13µM*
O=C(Nc1ccc(N2CCOCC2)c(Cl)c1)c1ccc(-n2cnnc2)cc1	-1%	2%	0%	7%	/	/
COc1cc(OC)c(NC(=O)CSc2nc3ccncc3[nH]2)cc1Cl	-16%	-4%	-3%	/	/	-40%
O=C(O)c1nc2ccccc2nc1C(=O)O	21µM*	-1%	-2%	?	-5%	?
COc1ccc(-c2nc(C)c(CCNC(=O)C(=O)Nc3ccccc3OC)s2)cc1	-2%	/	/	/	/	/
O=C(NC1CCOC1)c1cc(COc2cccc(C(F)(F)F)c2)on1 (stereo not drawn)	24µM*	?	0%	?	/	/
COc1ccc(-c2cc(-c3ccccc3)nc(Cl)n2)cc1OC	?	0%	-14%	-5%	/	/
Cc1ccccc1Nc1nc(N)nc(COC(=O)C2CCCCC2)n1	15µM*	13%	-1%	12%	-6%	13%
CC(=O)c1csc(COc2ccc(Cl)cc2)n1	24µM*	0.79µM*	0.89µM*	?	/	/
O=C(/C=C/Nc1ccccc1C(=O)O)c1cccs1	3.4µM*	1µM*	1.4µM*	16µM*	-15%	11µM*
COc1ccccc1N1CCN(c2csc3ccccc3c2=O)CC1	11µM*	/	/	/	/	/
CCc1nn2c(=O)cc(COc3ccc(/C=C(\C#N)C(=O)Nc4ccc(C)cc4)cc3)nc2s1	-2%	/	/	/	/	-9%
Cn1nnc(NC(=S)NC(=O)c2cc3ccccc3o2)n1	?	10%	3%	1%	/	/
